Results on 45 molecules are retold here after publication PMC13083723 (Patterns, 2026).

The whole screen tested about 5,400 compounds, of which about 190 (3.5%) showed an effect of 50% or more. Only a selection was taken, and strong results are over-represented in it overall.

In the test the test system is Vero-E6. The experiment in a line: primary screen, phospholipidosis by LipidTOX staining; higher = more effect of the substance. To be noted: 10 µM. Summed up:
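Drug-induced phospholipidosis detected with HCS LipidTOX Red reagent in Vero-E6 cells. Compounds tested at 10 μM, with amiodarone (10 μM) as positive control and DMSO (0.1 v/v %) as vehicle.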
Take `CCCC(CCC)C(=O)NCC(N)=O`: the result_ITMP is recorded as -5.65%.
As to `CCCCCCCCCC(=O)OCCN1CCN(CCCN2c3ccccc3Sc3ccc(C(F)(F)F)cc32)CC1`, the result_ITMP was 5.56%.
As for `Nc1nc(=O)c2c(CCc3ccc(C(=O)N[C@@H](CCC(=O)[O-])C(=O)[O-])cc3)c[nH]c2[nH]1`, the result_ITMP was -3.84%.
In the case of `Cc1cccn2c(=O)c(/C=C(\C#N)c3nc4ccccc4s3)c(Oc3ccc(F)cc3)nc12`, the result_ITMP was determined as -3.48%.
With `C1Cc2[nH]nc(-c3nnn[nH]3)c2C1`, the result_ITMP is -1.64%.
For `CN1[C@@H]2CC[C@H]1C[C@@H](OC(c1ccccc1)c1ccccc1)C2`, the result_ITMP was found to be 35.6%.
Take `C=CCCCCCCCCC(=O)[O-]`: the result_ITMP was 1.9%.
On to `COc1ccc(/C=C\c2cc(OC)c(OC)c(OC)c2)cc1OP(=O)([O-])[O-]`, for which the result_ITMP is 11.6%.
As for `C[C@@H]1CC[C@@]2(NC1)O[C@H]1C[C@H]3[C@@H]4CC=C5C[C@@H](O[C@@H]6O[C@H](CO)[C@@H](O[C@@H]7O[C@@H](C)[C@H](O)[C@@H](O)[C@H]7O)[C@H](O)[C@H]6O[C@@H]6O[C@@H](C)[C@H](O)[C@@H](O)[C@H]6O)CC[C@]5(C)[C@H]4CC[C@]3(C)[C@H]1[C@@H]2C`, the result_ITMP came out at -0.25%.
In the case of `CO[C@H]1C[C@H](O[C@H]2CC[C@@]3(C)[C@H](CC[C@@H]4[C@@H]3CC[C@]3(C)[C@@H](C5=CC(=O)OC5)[C@@H](OC(C)=O)C[C@]43O)C2)O[C@@H](C)[C@@H]1O`, the result_ITMP is -2.23%.
In the case of `NC[C@@](O)(c1ccc(Cl)cc1)c1ccc(-c2cn[nH]c2)cc1`, the result_ITMP came out at 63.1%.
Regarding `CN1CCC(=C2c3ccccc3Sc3ccccc32)CC1`, the result_ITMP is listed as 44.9%.
Turning to `CC(NCCC(c1ccccc1)c1ccccc1)c1ccccc1` (stereo not drawn), the result_ITMP was 43.7%.
To `C=CC(=O)Nc1cccc(Oc2nc(Nc3ccc(N4CCN(C)CC4)cc3)nc3ccsc23)c1` belongs 37.8%; to `COc1cccc(CCc2ccccc2OCC(CN(C)C)OC(=O)CCC(=O)O)c1` (stereo not drawn), 64.3%.
To `COc1ccc2cc1Oc1ccc(cc1)C[C@H]1c3cc(c(OC)cc3CCN1C)Oc1c(OC)c(OC)cc3c1[C@H](C2)N(C)CC3` belongs 17.4%.
`Cc1[nH]c2ccc(Cl)cc2c1C1=CCNCC1`: the result_ITMP is given as 96.8%.
To `CN1CCN(c2ccc(OC(F)(F)F)c(Nc3ncc4c(n3)-c3c(c(C(N)=O)nn3CCO)CC4)c2)CC1` belongs -0.49%; to `O=C(NCCN1CCC2(CC1)C(=O)NCN2c1cccc(F)c1)c1ccc2ccccc2c1`, 55.1%.
To `COc1cc(NC(C)CCCN)c2ncccc2c1` (stereo not drawn) belongs 1.37%.
With `CC1(C)C(/C=C/C=C/C=C/C=C2/N(CCCCS(=O)(=O)[O-])c3ccc4ccccc4c3C2(C)C)=[N+](CCCCS(=O)(=O)[O-])c2ccc3ccccc3c21`, the result_ITMP was -0.75%.
With `O=S(=O)(c1cccc2cnccc12)N1CCNCC1`, the result_ITMP is given as 0.47%.
To `CSc1ccc2c(c1)C(N1CCN(C)CC1)Cc1ccccc1S2` (stereo not drawn) belongs 79.9%; to `COc1cc2c(N3CCN(C(=O)Nc4ccc(OC(C)C)cc4)CC3)ncnc2cc1OCCCN1CCCCC1`, 23%.
To `O=C(NO)c1ccc(O)c(O)c1` belongs -2.75%; to `CC[C@H](CC[C@@H](C)[C@H]1CC[C@H]2[C@@H]3CC=C4C[C@@H](O)CC[C@]4(C)[C@H]3CC[C@]12C)C(C)C`, 1.55%.
To `NC(N)=NC(=O)c1cnn(-c2cccc3ncccc23)c1C1CC1` belongs -1.94%; to `CO/N=C(\C(=O)N[C@@H]1C(=O)N2C(C(=O)[O-])=CCS[C@H]12)c1csc(N)n1`, -1.89%.
Turning to `CN1C/C=C/CCOc2cccc(c2)-c2ccnc(n2)Nc2cccc(c2)C1`, the result_ITMP was determined as -2.04%.
For `COc1cc2c(NC3CCN(C4CCCCC4)CC3)nc(N3CCCN(C(C)C)CC3)nc2cc1OCCCN1CCCCC1`, the result_ITMP is reported as -1.55%.
For the molecule `COc1cc(N2CCC(N3CCN(C)CC3)CC2)ccc1Nc1ncc(Cl)c(Nc2ccccc2P(C)(C)=O)n1`, the result_ITMP was -0.55%.
Turning to `COc1cc(Nc2c(C#N)cnc3cc(OCCCN4CCN(C)CC4)c(OC)cc23)c(Cl)cc1Cl`, the result_ITMP is recorded as 68%.
Turning to `Cc1cc2nc3c(=O)[nH]c(=O)nc-3n(C[C@@H](O)[C@@H](O)[C@@H](O)COP(=O)([O-])O)c2cc1C`, the result_ITMP is given as 1.6%.
Turning to `O=C(O)c1cnn(-c2nc3cc(Cl)c(OC(F)(F)F)cc3[nH]2)c1`, the result_ITMP is -2.3%.
`COc1cccc(CCc2ccccc2OCC[C@@H]2C[C@@H](O)CN2C)c1`: the result_ITMP is 90.4%.
To `CN1CCC2=C(C1)C(c1ccccc1)c1ccccc12` (stereo not drawn) belongs 6.76%; to `C[C@]12CCC(=O)C=C1CC[C@@H]1[C@@H]2CC[C@@]2(C)[C@H]1CC[C@]2(O)C(=O)CO`, -5.73%.
`COc1cc2c(Oc3ccc(NC(=O)C4(C(=O)Nc5ccc(F)cc5)CC4)cc3F)ccnc2cc1OCCCN1CCOCC1`: the result_ITMP stood at 80.1%.
In the case of `Nc1ccc(S(=O)(=O)[N-]c2cnc3ccccc3n2)cc1`, the result_ITMP is reported as -3.26%.
Regarding `CN1CCN(c2cc(-c3ccccc3)nc(N)n2)CC1`, the result_ITMP is 5.46%.
With `NCCC(Oc1ccc(C(F)(F)F)cc1)c1ccccc1` (stereo not drawn), the result_ITMP is 62.2%.
As for `OCCOCCN1CCN(C2=Nc3ccccc3Sc3ccccc32)CC1`, the result_ITMP was 22.1%.
On to `OC[C@@H](O)[C@@H](O)CO`, for which the result_ITMP is recorded as -7.96%.
To `Cc1cc(S(=O)(=O)[O-])c2c(C)ccc(C(C)C)cc1-2` belongs -3.22%.
Consider `CCC[C@@H]1C[C@@H](C(=O)N[C@H]([C@H]2O[C@H](SC)[C@H](O)[C@@H](O)[C@H]2O)[C@H](C)O)N(C)C1`, for which the result_ITMP is listed as -3.49%.
